We go through seven compounds from PubChem BioAssay (Tox21).

“And” between values parts separate entries of the source, which are not always exact repeats. Equal entries are not always repeated. Values without a mark were called inactive. Inconclusive results are not listed. The source made the active and inactive calls. Unless noted, the call rests on the fitted dose curve; in most records, active means well fitted curve in the direction sought with a large enough effect in the repeat runs; inconclusive means weak or mixed curves; inactive means no such curve, though single readings can be large; an effect the other way counts as inactive or inconclusive.

Test [1] in a line: qHTS assay for small molecule agonists of the p53 signaling pathway - cell viability (AID 651633; calls by dose curve; further: potency means the concentration at half of the fitted maximal effect; nearly all actives have a fitted effect of over 30% in size). The method in brief: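 p53RE-bla cells, seeded at 4,000 per well and rested 5 h at 37 C/5% CO2, received compounds in DMSO for 16 h at 37 C. CellTiter-Glo was then added, and luminescence was read after 30 min at room temperature to gauge cytotoxicity.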
(In general: qHTS replaces the single test concentration by a dilution series.)

The nature of test [2]: qHTS assay for small molecules that induce genotoxicity in human embryonic kidney cells expressing luciferase-tagged ATAD5 - cell viability (AID 651634; calls by dose curve; further: nearly all actives have a fitted effect of over 25% in size; further: potency means the concentration at half of the fitted maximal effect). A digest of the protocol:
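Seeding of 2,000 HEK293T ATAD5-luciferase cells per well preceded pin-tool compound transfer. Plates sat 15.5 hr at 37C under 5% CO2, then fluorescence was read after 30 min with CellTiter-Fluor.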

The nature of test [3]: qHTS assay for small molecule disruptors of the mitochondrial membrane potential - cell viability (AID 720634; calls by dose curve; further: nearly all actives have a fitted effect of over 20% in size; further: potency means the concentration at half of the fitted maximal effect). A digest of the protocol:
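Measuring cytotoxicity alongside mitochondrial potential, the screen quantified ATP by luminescence in HepG2 cells after 1 hr compound incubation and a 30 min room-temperature CellTiter-Glo step.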

A short description of test [4]: qHTS assay for small molecule disruptors of the mitochondrial membrane potential (AID 720635). Further: potency means the concentration at half of the fitted maximal effect. A digest of the protocol:
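HepG2 cells (2,000/well) attached overnight at 37C, then took compound for 1 hr at 37C, 5% CO2. Mito-MPS dye was added for 30 min; fluorescence was read at 490/535 nm (monomers) and 540/590 nm (aggregates).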

The nature of test [5]: qHTS assay to test for compound auto fluorescence at 590 nm (red) in HepG2 cells (AID 720674). The method in brief: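 Rose Bengal sodium served as the red fluorophore standard. HepG2 monolayers (overnight attachment, MEM with 10% FBS) were exposed to test compounds for 1 hr at 37 C and read at Ex 540/Em 590 nm.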
Test [6] in a line: qHTS assay to test for compound auto fluorescence at 535 nm (green) in HepG2 cells (AID 720675). Further: potency means the concentration at half of the fitted maximal effect.
Test [7] can be described thus: qHTS assay to test for compound auto fluorescence at 460 nm (blue) in HEK293 cells (AID 720678). Further: potency means the concentration at half of the fitted maximal effect. The method in brief: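 Blue read-out at excitation 405 nm and emission 460 nm follows overnight compound exposure of HEK293 cells at 37C in 5% CO2. Activity is given as auto fluorescence equivalency to triamterene.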
Test [8] is described as follows: qHTS assay to test for compound auto fluorescence at 590 nm (red) in HEK293 cells (AID 720679). The method in brief:
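Red channel, Ex/Em 540/590nm; signal expressed as equivalency to Rose Bengal sodium. HEK293, 2,000 cells/well, 10% dialyzed FBS; 23 nL compound pinned after 4-5 hr attachment; overnight 37C/5% CO2 before reading.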

A short description of test [9]: qHTS assay to test for compound auto fluorescence at 535 nm (green) in HEK293 cells (AID 720680). Further: potency means the concentration at half of the fitted maximal effect.
A short description of test [10]: qHTS assay to test for compound auto fluorescence at 460 nm (blue) in HEK293 cell free culture (AID 720681). Further: potency means the concentration at half of the fitted maximal effect. The method in brief: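 Test compounds were pinned into cell-free culture medium (DMEM with 10% FBS) and fluorescence was read directly at Ex/Em 405/460 nm. Signals were expressed as fluorescence equivalents of triamterene, with DMSO vehicle as control.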
Test [11] can be described thus: qHTS assay to test for compound auto fluorescence at 535 nm (green) in HEK293 cell free culture (AID 720682). Further: potency means the concentration at half of the fitted maximal effect. The method in brief: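 Intrinsic compound fluorescence is measured in culture medium containing 10% FBS, with excitation at 485 nm and detection at 535 nm, referenced to fluorescein.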
Test [12] can be described thus: qHTS assay to test for compound auto fluorescence at 590 nm (red) in HEK293 cell free culture (AID 720683). A digest of the protocol:
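Tox21 10K library compounds were pinned into cell-free DMEM with 10% FBS and fluorescence was read at excitation 540 nm. Activity is expressed as Rose Bengal sodium equivalency.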

The nature of test [13]: qHTS assay to test for compound auto fluorescence at 590 nm (red) in HepG2 cell free culture (AID 720684). The method in brief: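 Measured in medium alone (MEM containing 10% FBS) following pintool addition of compound; emission at 590 nm with 540 nm excitation, referenced to Rose Bengal sodium.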
A short description of test [14]: qHTS assay to test for compound auto fluorescence at 460 nm (blue) in HepG2 cell free culture (AID 720685). Further: potency means the concentration at half of the fitted maximal effect. The method in brief: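 Compound (23 nL) or DMSO pinned into cell-free MEM with 10% FBS; blue fluorescence read at 405/460 nm excitation/emission, expressed as auto-fluorescence equivalency to triamterene.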
Test [15] in a line: qHTS assay to test for compound auto fluorescence at 535 nm (green) in HepG2 cell free culture (AID 720686). Further: potency means the concentration at half of the fitted maximal effect.
Test [16] is described as follows: qHTS assay to test for compound auto fluorescence at 460 nm (blue) in HepG2 cells (AID 720687). Further: potency means the concentration at half of the fitted maximal effect. The method in brief:
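Cells (2,000/well in MEM with 10% FBS) attached overnight at 37 C, then were exposed to compound or DMSO for 1 hr at 37 C, 5% CO2. Fluorescence read at Ex/Em 405/460 nm, expressed as triamterene-equivalent signal.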

Test [17] is described as follows: qHTS assay for small molecules that induce genotoxicity in human embryonic kidney cells expressing luciferase-tagged ATAD5 (AID 651632). Further: nearly all actives have a fitted effect of over 15% in size. The method in brief:
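Reporter cells (HEK293T) express luciferase-tagged ATAD5, a protein that accumulates after DNA damage. Treat 16 hr at 37C/5% CO2, add Amplite, wait 30 min at RT, and read luminescence.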

For test [18], the target named is Glucocorticoid receptor (Homo sapiens) (UniProt P04150). The test is described as follows: qHTS assay to identify small molecule agonists of the glucocorticoid receptor (GR) signaling pathway (AID 720691; active means well fitted activation curve with a large enough effect in the signal ratio in the repeat runs, not every such curve was filed as active; the % refers to the signal ratio). The note with it: GR-bla HeLa, beta-lactamase reporter ratio, 18 h; activation: at 62.4 µM (top of the series). The method in brief: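 Reporter read-out: fluorescence intensity following 2 h room-temperature LiveBLAzer B/G FRET substrate loading. Prior step: GR-bla HeLa cells held 4 h, then treated 18 h at 37 C.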
Glucocorticoid receptor (Homo sapiens), sequence (P04150 whole entry, looked up): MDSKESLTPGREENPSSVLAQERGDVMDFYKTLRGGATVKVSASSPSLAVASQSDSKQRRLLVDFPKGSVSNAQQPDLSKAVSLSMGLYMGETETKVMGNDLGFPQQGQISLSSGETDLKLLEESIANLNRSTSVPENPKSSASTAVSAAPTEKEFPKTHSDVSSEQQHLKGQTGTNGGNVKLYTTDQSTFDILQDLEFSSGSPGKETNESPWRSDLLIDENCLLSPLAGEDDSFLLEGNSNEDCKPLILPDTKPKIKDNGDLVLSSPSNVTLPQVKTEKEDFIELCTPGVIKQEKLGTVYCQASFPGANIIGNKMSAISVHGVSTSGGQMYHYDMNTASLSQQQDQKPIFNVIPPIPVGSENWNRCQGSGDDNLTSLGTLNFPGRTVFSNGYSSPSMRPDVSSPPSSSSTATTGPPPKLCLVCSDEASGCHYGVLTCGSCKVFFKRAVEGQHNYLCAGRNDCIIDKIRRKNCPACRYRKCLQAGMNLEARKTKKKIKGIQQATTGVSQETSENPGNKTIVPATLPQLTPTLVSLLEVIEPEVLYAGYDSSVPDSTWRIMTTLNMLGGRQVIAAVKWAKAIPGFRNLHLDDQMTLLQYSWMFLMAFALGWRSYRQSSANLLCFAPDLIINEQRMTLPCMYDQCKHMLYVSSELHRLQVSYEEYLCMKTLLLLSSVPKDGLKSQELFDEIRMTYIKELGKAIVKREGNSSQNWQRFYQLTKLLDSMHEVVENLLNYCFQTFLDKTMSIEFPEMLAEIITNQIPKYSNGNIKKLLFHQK

The target is the same in test [19]. The experiment in a line: qHTS assay to identify small molecule antagonists of the glucocorticoid receptor (GR) signaling pathway (AID 720692; active means well fitted inhibition curve with a large enough effect in the signal ratio in the repeat runs, not every such curve was filed as active; the % refers to the signal ratio; further: potency means the concentration at half of the fitted maximal effect). A digest of the protocol:
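Dexamethasone (5 nM final) stimulated a stably integrated GRE-beta-lactamase reporter in HeLa cells during 18 h co-incubation with compounds; signal was quantified as fluorescence intensity of B/G FRET substrate after 2 h.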
Tags describe the fitted curve by direction and shape or compound fluorescence and quenching.

As for `CCCCCCCCCCCCOC(=O)c1cc(O)c(O)c(O)c1`, the Potency is 48.3 µM (active) and 48.6 µM (active) in test [1]; 60.9 µM (active) and 13.7 µM (active) in [2]; 60.9 µM (active) and 54.5 µM (active) in [3]; 3.05 µM (active) and 4.33 µM (active) in [4]. Moreover, the Potency result in [5], in test [6], in test [7], in test [8], in [9] and in test [10] was “inactive” each time. The Potency result in [11], in test [12], in [13], in test [14], in test [15] and in test [16] was “inactive” each time.
On to `CNCC[C@H](Oc1cccc2ccccc12)c1cccs1`, for which the Potency entry in test [3], in test [5], in [6], in test [7], in test [8] and in test [10] was “inactive” throughout. The Potency result in test [11], in test [13], in [14], in test [15] and in [16] was “inactive” throughout. For the same compound, the Potency in test [4] is 13.3 µM (active).
For `COC(=O)[C@]1(C)CCC[C@@]2(C)[C@H]1CC=C1C=C(C(C)C)CC[C@@H]12`, the Potency result in [17], in [3], in test [5], in [7], in [8] and in [9] was “inactive” in each case. In addition, the Potency result in [10], in [11], in test [12], in [13], in [14] and in test [15] was “inactive” in each case. Besides, the Potency entry in test [16], in [18] and in test [19] was “inactive” in each case. In [4], the Potency is 54.5 µM (active).
For the compound `CSc1ccc2c(c1)N(CCC1CCCCN1C)c1ccccc1S2` (centres undefined), the Potency result in test [17], in test [5], in test [6], in [7], in [8] and in [10] was “inactive” each time. The Potency result in test [11], in test [12], in test [13], in [14], in test [15] and in test [16] was “inactive” in each case. Moreover, the Potency in [2] is 29.8 µM (active) and 68.3 µM (active).
For `N#CSCSc1nc2ccccc2s1`, the Potency was 21.7 µM (active) in test [1], 30.6 µM (active) in test [4] and 24.5 µM (active) in test [19]. Also, the Potency entry in test [2], in test [3], in [5], in test [6], in test [7] and in test [8] was “inactive” throughout. Moreover, the Potency entry in test [9], in [10], in [11], in test [12], in test [13] and in test [14] was “inactive” each time. Besides, the Potency entry in test [15] and in test [16] was “inactive” in each case.
For `C[n+]1c2cc(N)ccc2cc2ccc(N)cc21` (tested in a mixture with another compound), the Potency entry in test [3], in test [5], in test [8] and in test [13] was “inactive” throughout. Further, the Potency is 14.1 µM (active) in test [6]; 12.6 µM [fluorescent] (active) in [7]; 12.6 µM [fluorescent] (active) in test [9]; 11.2 µM (active) in test [10]; 12.6 µM [fluorescent] (active) in test [11]; 11.2 µM [fluorescent] (active) in [14]. For the same compound, the Potency in test [15] was 12.6 µM [fluorescent] (active); in test [16], 14.1 µM [fluorescent] (active).
In the case of `CCCCCCC(C)OC(=O)COc1nc(F)c(Cl)c(N)c1Cl` (centres undefined), the Potency result in [17], in test [2], in [5], in [6], in test [7] and in test [8] was “inactive” throughout. Besides, the Potency result in test [10], in test [11], in [12], in [13], in test [14] and in [15] was “inactive” throughout. Besides, the Potency entry in test [16] is “inactive”.
